UBC13 polyUb = inhibitors of human UBC13 polyubiquitin chain formation; TR-FRET; inhibition, % at 20 µM; 330,000 tested, 0.47% active; AID 485273; P61088; in the data active = inhibition above about 45%, passing the limit was not always enough
Target sequence (P61088 whole entry, looked up): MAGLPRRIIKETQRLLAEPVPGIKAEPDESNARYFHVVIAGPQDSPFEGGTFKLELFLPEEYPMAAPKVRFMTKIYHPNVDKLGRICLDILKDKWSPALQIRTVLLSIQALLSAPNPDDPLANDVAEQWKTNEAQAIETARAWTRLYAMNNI
RAD52 anneal inh = blocks human RAD52 DNA annealing; P43351; recombinant RAD52 DNA annealing, FRET fluorescence; inhibition, % at 18.7 µM; 360,000 tested, 0.46% active; AID 651710;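 active = every replicate showing at least 50% inhibition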
Target sequence (P43351 whole entry, looked up): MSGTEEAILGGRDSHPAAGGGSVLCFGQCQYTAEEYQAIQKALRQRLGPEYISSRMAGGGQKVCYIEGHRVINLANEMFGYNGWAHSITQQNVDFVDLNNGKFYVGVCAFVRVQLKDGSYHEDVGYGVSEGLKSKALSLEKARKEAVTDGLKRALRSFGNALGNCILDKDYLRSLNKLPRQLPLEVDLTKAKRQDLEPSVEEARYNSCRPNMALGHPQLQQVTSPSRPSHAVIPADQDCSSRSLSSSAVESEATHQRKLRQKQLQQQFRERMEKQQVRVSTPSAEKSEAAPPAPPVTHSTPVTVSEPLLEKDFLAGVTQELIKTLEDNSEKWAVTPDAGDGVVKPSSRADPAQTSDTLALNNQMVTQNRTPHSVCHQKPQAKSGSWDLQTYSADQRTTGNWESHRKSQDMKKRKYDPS
beta cell repl = inducers of beta-cell replication in MIN6 cells; MIN6 cells proliferation, ATPlite luminescence, 48 h; cells starved in 0.2% serum; 100% = growth in 10% serum; proliferation, % at 10 µM; 330,000 tested, 0.29% active;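 active = compounds whose signal lies at least 3.5 SD above the mean of all wells on their plate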;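 also: 0% = DMSO-treated cells in low-serum medium and 100% = 10% serum control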
FID counter = counter-screen for HCV NS3 helicase inhibitors: DNA intercalator displacement | DNA fluorescent intercalator displacement, fluorescence | inhibition, % at 7.9 µM | 290,000 tested, 0.17% active; in the data active = inhibition above about 37%;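 also: 0% = vehicle and 100% = reference compound; higher means more ethidium bromide displaced from hairpin DNA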
RAD54 branch = RAD54 (human) branch migration inhibition; inhibition, % at 10.4 µM; AID 602329; 360,000 tested, 0.14% active; RAD54 Holliday junction branch migration, FAM/BHQ fluorescence; Q92698;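 active = mean normalized replicate activity at least 40 and at least half of replicates scoring 40 or more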;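 also: 0% = median of neutral control wells and 100% = median of positive control wells; inhibitors cause a drop in the FAM fluorescence signal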
PREPL inh = inhibitors of human prolyl oligopeptidase-like enzyme PREPL | 320,000 tested, 0.68% active | Q4J6C6 | recombinant PREPL, fluorescence polarization activity-based probe | inhibition, % at 5.96 µM; in the data active = inhibition above about 43%;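 also: 0% = enzyme with DMSO and 100% = wells lacking enzyme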
* marks the source's active call; other numbers are inactive results; / = not tested or not shown; ! = repeats disagree. The list is not random: actives were taken first. Their share in the collection is about 1.3%.

SMILES	UBC13 polyUb	RAD52 anneal inh	beta cell repl	FID counter	RAD54 branch	PREPL inh
COc1ccc(NC(=O)N2CCCCN3[C@@H](CO)[C@H](c4ccc(C#Cc5ccccc5)cc4)[C@@H]3C2)cc1	/	69*	/	/	-7	/
CC(C)NC(=O)N1CC2(C1)[C@@H](c1ccccc1)[C@@H](CO)N2C(=O)C1CCCCC1	/	-18	/	/	/	/
CN(C)CCN(C(=O)c1ccc(C(=O)c2ccccc2)cc1)c1nc2cc3c(cc2s1)OCCO3	38	63*	1	16	-4	4
CN(C)c1ccc2c(c1)[C@H]1C[C@H](CC(=O)NCCN3CCCCC3)O[C@@H](CO)[C@H]1O2	/	23	/	/	53*	/
C[C@@H]1CCCCO[C@@H](CN(C)S(=O)(=O)c2cccs2)[C@H](C)CN([C@H](C)CO)C(=O)c2cc(NC(=O)c3ccccc3)ccc2O1	/	/	/	/	-1	/
Cc1ccc(-n2nc3c(N4CCC(C(=O)NCCc5ccccc5C)CC4)nnc(C)c3c2C)cc1	27	/	-1	37*	3	38
O=C(Nc1ccc(N2CCOCC2)cc1)c1ccc2nc(-c3ccco3)c(-c3ccco3)nc2c1	-14	/	-3	-5	9	13
C[C@H]1CN([C@@H](C)CO)C(=O)CCCn2cc(nn2)CO[C@H]1CN(C)S(=O)(=O)c1ccc(F)cc1	/	9	/	/	5	/
COc1ccc2c3c(n(C)c2c1)[C@H](CO)N(C(=O)CC1CC1)CC31CCN(C(=O)C2CC2)CC1	/	-5	/	/	/	/
COc1ccc2c3c([nH]c2c1)[C@@H](CO)NCC31CCN(C(=O)Nc2ccccc2F)CC1	/	68*	/	/	/	/
N#Cc1cccc(-c2ccc(C3[C@H]4CNC[C@@H]3N4Cc3cc(-c4ccccc4)on3)cc2)c1 (stereo not given in full)	/	63*	/	/	/	/
Cc1onc(-c2ccccc2Cl)c1C(O)c1ccc(F)cc1 (stereo not given)	9	-17	-1	-13	-11	8
COCCNC(=O)C1CCCN(S(=O)(=O)c2c(C)noc2/C=C/c2cccs2)C1 (stereo not given)	18	4	-1	-20	/	4
C#CCOCCOCCOCCNc1nc(N2CCN(C(=O)CCCCCCCCCCNC(=O)[C@H](CCCCN)n3cc(C[C@@H](C)CC)nn3)CC2)nc(N2CCN(C(=O)CCCCCCCCCCNC(=O)[C@H](CCCCN)n3cc(C[C@@H](C)CC)nn3)CC2)n1	/	/	/	/	8	46*
CN(C)CC(=O)N1CCCCN2[C@H](C1)[C@H](c1ccc(/C=C/c3ccccc3)cc1)[C@@H]2CO	/	48	/	/	12	/
COCC(=O)Nc1ccc2c(c1)C(=O)N(C)[C@H]1CC[C@@H](CC(=O)NCc3ccccc3Cl)O[C@@H]1CO2	/	/	/	/	-2	/
O=C(Nc1cc(Cl)ccc1C(=O)O)c1ccc(CN2C(=O)c3ccccc3C2=O)cc1	/	-9	/	39*	9	-9
O=C(NCC[C@@H]1CC[C@@H](NC(=O)Nc2cc(F)ccc2F)[C@H](CO)O1)Nc1ccc(F)cc1	/	56*	/	/	16	/
Cc1cccc(S(=O)(=O)N[C@@H]2CC[C@@H](CCn3cc(-c4ccccn4)nn3)O[C@H]2CO)c1	/	-8	/	/	-16	/
O=C(Nc1cccc(F)c1)N1[C@@H]2CNC[C@H]1C2c1ccc(-c2cccc(F)c2)cc1 (stereo not given in full)	/	54*!	/	/	/	/
C[C@@H]1CN([C@@H](C)CO)C(=O)c2cc(NC(=O)Nc3ccc(F)cc3)ccc2O[C@@H](C)CCCCO[C@@H]1CN(C)Cc1ccccc1	/	18	/	/	-2	/
NC(=S)Nc1cccc2cccnc12	-6	-11	-1	2	10	16
COc1ccc(CCNC(=O)COc2ncnc3cc([N+](=O)[O-])ccc23)cc1	1	-10	0	8	/	19
Cc1cc(Br)ccc1OCCNCc1ccccc1	14	-6	-2	38*	2	-17
CS(=O)(=O)Nc1ccc2c(c1)[C@H]1C[C@H](CC(=O)N3CCCCC3)O[C@H](CO)[C@H]1O2	/	/	/	/	-5	/
SMILES	UBC13 polyUb	RAD52 anneal inh	beta cell repl	FID counter	RAD54 branch	PREPL inh
COc1ccc(NC(=O)Nc2ccc3c(c2)C(=O)N([C@H](C)CO)C[C@H](C)[C@@H](CN(C)C(=O)CCC(F)(F)F)OCCCC[C@H](C)O3)cc1	/	/	/	/	-2	/
Cc1ccccc1S(=O)(=O)N1CCCCN2[C@@H](CO)[C@H](c3ccc(-c4ccccc4)cc3)[C@@H]2C1	/	71*	/	/	1	/
CCCN(C)C[C@@H]1OCCCC[C@@H](C)Oc2ccc(NS(=O)(=O)c3ccccc3)cc2C(=O)N([C@H](C)CO)C[C@@H]1C	/	7	/	/	11	/
O=C(N/N=C/c1ccco1)/C(=C/c1cccc([N+](=O)[O-])c1)NC(=O)c1ccccc1	-3	/	0	1	/	47*
Fc1ccc(F)c(CN2[C@@H]3CNC[C@H]2C3c2ccc(-c3ccncc3)cc2)c1 (stereo not given in full)	/	81*!	/	/	/	/
Cc1ccc2sc(N(CCCN(C)C)C(=O)CCS(=O)(=O)c3ccccc3)nc2c1C	11	8	-8	41*	-13	-24
O=C(Nc1cc2c3c(c1)C1CCCC1CN3CC1CCCC21)c1ccccc1 (stereo not given)	9	/	-5	2	50*	25
CCC(C)NCCOCCOc1ccc(Cl)c2ccccc12 (stereo not given)	14	30	-7	51*	27	-34
CCCC[n+]1ccn(-c2nc3ccccc3nc2[N-]S(=O)(=O)c2cccs2)c1	5	-11	-2	31	94*	-4
CN(C)CC#Cc1ccc([C@H]2[C@@H](CO)N3CCCCN(CC4CC4)C[C@@H]23)cc1	/	61*	/	/	-9	/
CN(C)CCn1c2ccccc2c2nc3ccc([N+](=O)[O-])cc3cc21	-5	37	-4	48*	29	-95
CCOC(=O)c1cc2c(=O)n3cccc(C)c3nc2n(Cc2ccco2)c1=NC(=O)c1cccnc1	/	/	/	-18	23	/
O=C(c1ccc2c(c1)OCO2)N1CC2(C1)[C@@H](c1ccccc1)[C@@H](CO)N2C(=O)C1CC1	/	1	/	/	/	/
CCCCCNc1nc(-c2ccccc2)cs1	-4	/	-4	-1	/	70*
Cc1cc(C)c(NC(=O)COC(=O)C2CCC2)c(Cl)c1	2	-16	3	-4	-3	-3
CC(C)(C)c1ccc(OCC(=O)N/N=C/c2ccc(N3CCOCC3)cc2)cc1	-9	/	-3	-15	-13	65*
C/C=C/c1ccc([C@H]2[C@@H](CO)N3CCCCN(S(=O)(=O)c4ccc(OC)cc4)C[C@H]23)cc1	/	60*	/	/	-5	/
CN(C)CC#Cc1ccc([C@H]2[C@@H](CO)N3CCCCN(C(=O)CN(C)C)C[C@H]23)cc1	/	87*	/	/	13	/
O=C(OC(c1ccccc1)c1nccc2ccccc12)c1ccccc1 (stereo not given)	/	-6	/	/	-1	/
